This passage reports cytotoxicity call results from the antibiotic and cytotoxicity screens of Wong et al. (2023).

Out of some 39,000 compounds screened, about 1,500 (3.8%) were called active. Only a selection was taken, and actives are over-represented in it overall.

In the assay the test system is HSkMC (human skeletal muscle cells). Briefly: cytotoxicity call (relative viability < 0.9). Particulars: 10 µM.
In the case of `COc1ccc(NC(=O)N(C)C[C@@H]2Oc3c(NS(C)(=O)=O)cccc3C(=O)N([C@@H](C)CO)C[C@@H]2C)cc1`, the cytotoxicity call was “inactive”.
As to `O=C1c2ccncc2C(=O)N1CO`, the cytotoxicity call was “inactive”.
Turning to `CCS(=O)(=O)NCC[C@@H]1CC[C@@H](NC(=O)Cc2ccccn2)[C@H](CO)O1`, the cytotoxicity call is “inactive”.
Turning to `C[C@@H]1CN([C@H](C)CO)C(=O)CCCn2nncc2CO[C@@H]1CN(C)C(=O)Nc1cccc(Oc2ccccn2)c1`, the cytotoxicity call was “inactive”.
With `C[C@@H]1CCCCO[C@@H](CN(C)Cc2ccncc2)[C@H](C)CN([C@@H](C)CO)C(=O)c2cc(NC(=O)CCC(F)(F)F)ccc2O1`, the cytotoxicity call is “inactive”.
`C[C@@H]1CN([C@@H](C)CO)C(=O)c2cccc(NC(=O)C3CCOCC3)c2O[C@H]1CN(C)Cc1ccncc1`: the cytotoxicity call was “inactive”.
With `COc1ccc(NC(=O)Nc2ccc3c(c2)C(=O)N([C@H](C)CO)C[C@H](C)[C@@H](CN(C)Cc2ccc(Cl)c(Cl)c2)OCCCC[C@H](C)O3)cc1`, the cytotoxicity call is “inactive”.
For `Cc1noc(C)c1NC(=O)N(C)C[C@H]1Oc2ccc(NC(=O)Nc3cccc4ccccc34)cc2C(=O)N([C@@H](C)CO)C[C@H]1C`, the cytotoxicity call was “inactive”.
Regarding `C[C@H](CO)N1C[C@H](C)[C@H](CN(C)Cc2ccccc2)OCCCC[C@H](C)Oc2ccc(NC(=O)CCC(F)(F)F)cc2C1=O`, the cytotoxicity call is “inactive”.
On to `CCC(=C/[C@H](C)C/C=C/C(C)=C/[C@@H](C)C(=O)[C@@H](C)[C@H](O)[C@@H](C)C/C(C)=C/C(=O)O)/C=C/[C@@H]1OC(=O)C=C[C@@H]1C`, for which the cytotoxicity call was “active”.
As for `C[C@@H]1CN([C@@H](C)CO)C(=O)Cc2cc(NC(=O)CCN3CCOCC3)ccc2O[C@H]1CN(C)C(=O)NC1CCCCC1`, the cytotoxicity call is “inactive”.
On to `C[C@H](CO)N1C[C@H](C)[C@@H](CN(C)C(=O)NC2CCCCC2)Oc2ccc(NC(=O)Nc3cccc4ccccc34)cc2C1=O`, for which the cytotoxicity call was “inactive”.
With `C[C@H](CO)N1C[C@H](C)[C@@H](CN(C)C(=O)Nc2ccc3c(c2)OCO3)Oc2ccc(NC(=O)Cn3cnnn3)cc2CC1=O`, the cytotoxicity call is “inactive”.
On to `C[C@@H]1CN([C@H](C)CO)C(=O)c2cc(NC(=O)NC3CCCCC3)ccc2O[C@H]1CN(C)Cc1ccc(-c2ccccc2)cc1`, for which the cytotoxicity call is “inactive”.
On to `C[C@H](CO)N1C[C@H](C)[C@@H](CN(C)Cc2ccc(Cl)c(Cl)c2)Oc2c(NC(=O)Nc3ccccc3)cccc2C1=O`, for which the cytotoxicity call is “active”.
To `COc1ccc(CN(C)C[C@@H]2Oc3ccc(NC(=O)Nc4ccc(C(F)(F)F)cc4)cc3C(=O)N([C@H](C)CO)C[C@@H]2C)cc1` belongs “active”; to `C[C@@H]1CN([C@@H](C)CO)C(=O)Cc2cc(NC(=O)C3CCCCC3)ccc2O[C@H]1CN(C)Cc1ccc(C(=O)Nc2ccccc2N)cc1`, “inactive”; to `Cc1cn(-c2cc(NC(=O)c3ccc(C)c(Nc4nccc(-c5cccnc5)n4)c3)cc(C(F)(F)F)c2)cn1`, “active”.
Take `COc1ccc(S(=O)(=O)N(C)C[C@@H]2Oc3ccc(NS(C)(=O)=O)cc3CC(=O)N([C@@H](C)CO)C[C@H]2C)cc1`: the cytotoxicity call was “inactive”.
Regarding `Cc1noc(C)c1NC(=O)N(C)C[C@H]1Oc2c(NC(=O)NC(C)C)cccc2C(=O)N([C@H](C)CO)C[C@H]1C`, the cytotoxicity call is “inactive”.
Turning to `Cc1ccc(S(=O)(=O)N(C)C[C@@H]2Oc3c(NC(=O)Nc4ccc(C(F)(F)F)cc4)cccc3C(=O)N([C@@H](C)CO)C[C@H]2C)cc1`, the cytotoxicity call was “inactive”.
For `CN(C)CCO[C@@H]1CC[C@@H]2[C@H]1OCCN2S(C)(=O)=O`, the cytotoxicity call is “inactive”.
As to `C[C@@H]1CCCCO[C@@H](CN(C)Cc2ccc(C(F)(F)F)cc2)[C@@H](C)CN([C@@H](C)CO)C(=O)c2cc(NC(=O)Nc3ccccc3)ccc2O1`, the cytotoxicity call is “inactive”.
Consider `COc1ccc(S(=O)(=O)N(C)C[C@H]2OCCCC[C@@H](C)Oc3ccc(NC(=O)Nc4ccc(C(F)(F)F)cc4)cc3C(=O)N([C@@H](C)CO)C[C@@H]2C)cc1`, for which the cytotoxicity call was “active”.
To `C[C@H](CO)N1C[C@H](C)[C@@H](CN(C)Cc2ccc(C(=O)O)cc2)Oc2ccc(NC(=O)Nc3ccc(C(F)(F)F)cc3)cc2CC1=O` belongs “inactive”; to `Nc1cc(=O)[nH]c(=O)n1-c1ccc(Cl)cc1`, “inactive”; to `C[C@H](CO)N1C[C@H](C)[C@H](CN(C)C(=O)Nc2ccc(F)cc2)OCCCC[C@H](C)Oc2ccc(NC(=O)Cc3ccccc3)cc2C1=O`, “inactive”.
As for `Cn1cc(S(=O)(=O)N2CCN(c3ccc(F)cc3)CC2)c(=O)n(C)c1=O`, the cytotoxicity call is “inactive”.
With `C[C@H](CO)N1C[C@H](C)[C@H](CN(C)C(=O)NC2CCCCC2)OCc2ccccc2-c2c(n(C)c3ccccc23)C1=O` the entry was “inactive”.
With `C[C@@H]1CN([C@@H](C)CO)C(=O)Cc2cc(NC(=O)NC3CCCCC3)ccc2O[C@H]1CN(C)Cc1ccc(C(=O)Nc2ccccc2N)cc1` the entry was “inactive”.
Regarding `C[C@@H]1CN([C@H](C)CO)C(=O)c2cc(NS(=O)(=O)c3ccc(Cl)cc3)ccc2O[C@H]1CN(C)Cc1ccc(Oc2ccccc2)cc1`, the cytotoxicity call was “active”.
Consider `CCCN(C)C[C@@H]1OCCCC[C@@H](C)Oc2ccc(NC(=O)Nc3ccc(OC)cc3)cc2C(=O)N([C@H](C)CO)C[C@@H]1C`, for which the cytotoxicity call was “inactive”.
`Cc1noc(C)c1S(=O)(=O)Nc1ccc2c(c1)C(=O)N([C@@H](C)CO)C[C@@H](C)[C@H](CN(C)Cc1ccc(C(F)(F)F)cc1)OCCCC[C@H](C)O2`: the cytotoxicity call was “inactive”.
Consider `CO[C@@H]1CN(C)C(=O)c2cc(NC(=O)C3CCOCC3)ccc2OC[C@@H](C)N(Cc2cccnc2)C[C@@H]1C`, for which the cytotoxicity call was “inactive”.
To `CCN(CCO)C(=O)C1CN(C(C)=O)C1` belongs “inactive”.
As for `C[C@@H]1CCCCO[C@@H](CN(C)C(=O)C2CCCCC2)[C@@H](C)CN([C@@H](C)CO)C(=O)c2cc(NC(=O)Cc3ccccc3)ccc2O1`, the cytotoxicity call was “inactive”.
In the case of `C[C@@H]1CN([C@H](C)CO)C(=O)c2cc(NS(=O)(=O)c3ccc(Cl)cc3)ccc2O[C@H]1CN(C)Cc1ccc(C(=O)Nc2ccccc2N)cc1`, the cytotoxicity call was “inactive”.
For `C[C@H]1CN([C@@H](C)CO)C(=O)c2cccc(NC(=O)Nc3ccc(C(F)(F)F)cc3)c2O[C@H]1CN(C)Cc1ccc(Cl)c(Cl)c1`, the cytotoxicity call was “active”.
Take `C[C@@H]1CCCCO[C@@H](CN(C)Cc2ccc(Cl)c(Cl)c2)[C@H](C)CN([C@H](C)CO)C(=O)c2cc(NS(=O)(=O)c3ccccc3)ccc2O1`: the cytotoxicity call is “active”.
Take `CCCC(=O)Nc1ccc2c(c1)C(=O)N(C)C[C@@H](OC)[C@@H](C)CN(Cc1ccc(-c3ccccn3)cc1)[C@@H](C)CO2`: the cytotoxicity call is “inactive”.
For the compound `CC(=O)NC1C(O)CC(O)(C(=O)O)OC1C(O)C(O)CO` (configuration not stated), the cytotoxicity call was “inactive”.
For `O=C1CN(S(=O)(=O)Cc2ccccc2)C[C@@H]2[C@@H](c3ccc(C#Cc4cccc(F)c4)cc3)[C@H](CO)N12`, the cytotoxicity call was “active”.
To `C[C@@H]1CCCCO[C@@H](CN(C)Cc2ccc(C(=O)Nc3ccccc3N)cc2)[C@@H](C)CN([C@H](C)CO)C(=O)c2cc(NC(=O)Nc3ccc(F)cc3)ccc2O1` belongs “inactive”; to `COCC(=O)N1C[C@@H](C)[C@H](OC)CN(C)C(=O)c2ccc(NC(=O)c3ccc(F)cc3)cc2OC[C@@H]1C`, “inactive”; to `NC(=O)c1ccc2nc(-c3ccc(C4(N)CCC4)cc3)c(-c3ccccc3)n2n1`, “inactive”.
For `C=C[C@](C)(O)CC/C=C(\C)C(=O)O[C@@H]1[C@@H](O[C@@](C)(C=C)CC/C=C(\C)C(=O)O[C@H]2C[C@@]3(C(=O)O[C@H]4OC[C@@H](O[C@H]5O[C@@H](CO)[C@@H](O)[C@@H](O[C@H]6O[C@@H](CO)[C@@H](O[C@H]7O[C@@H](CO)[C@@H](O)[C@@H](O)[C@@H]7O)[C@@H](O)[C@@H]6O)[C@@H]5O)[C@@H](O)[C@@H]4O)[C@@H](O)C[C@@]4(C)C(=CC[C@H]5[C@@]6(C)CC[C@@H](O[C@H]7O[C@@H](CO)[C@@H](O[C@H]8O[C@@H](CO)[C@@H](O)[C@@H](O[C@H]9OC[C@@H](O)[C@@H](O)[C@@H]9O)[C@@H]8O)[C@@H](O)[C@@H]7O)C(C)(C)[C@@H]6CC[C@@]54C)[C@@H]3CC2(C)C)OC[C@@H](O)[C@H]1O`, the cytotoxicity call is “active”.
On to `O=C1c2ccc3c4c(ccc(c24)C(=O)N1CCCCO)C(=O)N(CCCCO)C3=O`, for which the cytotoxicity call is “active”.
Regarding `Cc1ccc(S(=O)(=O)Nc2ccc3c(c2)CC(=O)N([C@H](C)CO)C[C@@H](C)[C@@H](CN(C)Cc2ccncc2)O3)cc1`, the cytotoxicity call is “inactive”.
On to `COc1ccc(C#Cc2cnc3c(c2)C(=O)N([C@H](C)CO)C[C@H](C)[C@H](CN(C)CC2CCOCC2)O3)cc1`, for which the cytotoxicity call is “inactive”.
Consider `COc1ccc(S(=O)(=O)Nc2ccc3c(c2)CC(=O)N([C@@H](C)CO)C[C@H](C)[C@@H](CN(C)S(=O)(=O)c2ccc(C)cc2)O3)cc1`, for which the cytotoxicity call is “inactive”.
Regarding `CN1CCCN=C1C=Cc1cccs1.O=C(O)c1cc2ccccc2c(Cc2c(O)c(C(=O)O)cc3ccccc23)c1O`, the cytotoxicity call is “inactive”.
To `C[C@@H]1CN([C@H](C)CO)C(=O)c2cccc(NC(=O)Nc3ccccc3)c2O[C@@H]1CN(C)C(=O)Nc1cccc2ccccc12` belongs “inactive”.
In the case of `COc1ccc(S(=O)(=O)Nc2ccc3c(c2)C(=O)N([C@H](C)CO)C[C@@H](C)[C@H](CN(C)C(=O)Nc2ccc4c(c2)OCO4)OCCCC[C@@H](C)O3)cc1`, the cytotoxicity call is “inactive”.
As to `C[C@@H]1CN([C@H](C)CO)C(=O)c2cc(NC(=O)CCCN(C)C)ccc2O[C@H]1CN(C)Cc1ccncc1`, the cytotoxicity call is “inactive”.
On to `CO[C@H]1CN(C)C(=O)c2cc(NS(=O)(=O)c3cn(C)cn3)ccc2OC[C@H](C)N(Cc2cccc(F)c2)C[C@@H]1C`, for which the cytotoxicity call was “inactive”.
Regarding `Cn1cnc(S(=O)(=O)N2C[C@H](O)COC[C@@H]3O[C@@H](CC(=O)NCc4cccc(F)c4)CC[C@H]32)c1`, the cytotoxicity call is “inactive”.
`COc1ccc2c3c(n(c2c1)C)[C@H](CO)N(C[C@]13CCN(CC1)C(=O)c1ccccc1F)C(=O)Nc1ccccc1F`: the cytotoxicity call is “inactive”.
With `C[C@@H]1CN([C@@H](C)CO)C(=O)c2cc(NC(=O)C3CC3)ccc2O[C@H]1CN(C)S(=O)(=O)c1ccccc1` the entry was “inactive”; with `C[C@@H]1CCCCO[C@H](CN(C)CC2CC2)[C@@H](C)CN([C@H](C)CO)C(=O)c2cc(NS(=O)(=O)c3ccc(Cl)cc3)ccc2O1`, “inactive”; with `Nc1nc(=O)c2nc(C(=O)O)cnc2[nH]1`, “inactive”.
To `Nc1ccccc1S(N)(=O)=O` belongs “inactive”.
To `C[C@H]1CN([C@@H](C)CO)C(=O)c2cccc(NC(=O)Nc3cccc4ccccc34)c2O[C@H]1CN(C)C(=O)NC1CCCCC1` belongs “inactive”.
